In PubChem BioAssay AID1347076 (National Center for Advancing Translational Sciences (NCATS), 2019) one finds Potency data, which are given here for 93 compounds.

Each structure is given as a SMILES string. In all, about 400,000 compounds went through this assay and about 13,000 (3.2%) were called active. Where a call stands in place of a potency, no number is given. About 18% were inconclusive and are not listed. The call rests on the fitted dose curve; in most records, active means well fitted cell-killing curve with a large enough effect; inconclusive means small, poorly fitted or top-dose-only effect, or effect the other way; inactive means flat fitted curve, though single readings scatter. This excerpt belongs to a sample that is enriched for actives.
Potency means the concentration at half of the fitted maximal effect.

This experiment can be described thus: qHTS assay for MDR1-selective chemotherapeutics: Primary screen using the drug-selected MDR subline cells KB-V1. Further: nearly all actives have a fitted effect of over 60% in size. The conditions noted are these: KB-V1 MDR cells viability, CellTiter-Glo, 72 h; series mostly up to 46.1 µM. An outline of the steps: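 qHTS viability screen in drug-selected KB-V1 MDR cells: 72 h compound treatment at 37 degrees C, ATP luminescence end point.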
Regarding `CC1(C(=O)NS(=O)(=O)c2cccc(F)c2)CCN1C(=O)c1cccc2ccccc12` (stereo not drawn), the Potency result was “inactive”.

With `N=c1c2c3c(sc2nc2n1CCCCC2)CCCC3`, the Potency entry was “inactive”.

For the compound `COc1ccc(C/C(C)=N/NC(=O)c2cc(C)oc2C)cc1`, the Potency entry is “inactive”.

Consider `COc1ccc(N=Cc2c(O)[nH]c3ccccc23)cc1OC`, for which the Potency was 6.51 µM (active).

`COc1ccc(S(=O)(=O)N/N=C\c2ccc(OC)c(COc3ccc(C)cc3[N+](=O)[O-])c2)cc1`: the Potency entry is “inactive”.

As to `COc1ccc(/C(N)=N/OC(=O)Cc2ccccc2)cc1`, the Potency result was “inactive”.

For the compound `Cc1cc(C)cc(NC(=O)CSCc2cnn(-c3ccccc3)c2-n2cccc2)c1`, the Potency is 18.4 µM (active).

On to `COc1ccc(C2c3c(oc4ccccc4c3=O)C(=O)N2Cc2ccc3c(c2)OCO3)cc1` (stereo not drawn), for which the Potency result is “inactive”.

For the compound `COc1ccc2cc(C(=O)O)n(CC(=O)c3ccccc3)c2c1`, the Potency result was “inactive”.

`Cc1cc(C(=O)CCC(=O)NNC(=O)c2ccccc2O)c(C)s1`: the Potency entry is “inactive”.

For the compound `CCOC(=O)N1CCN(C(c2ccnc3ccccc23)c2nnnn2-c2c(C)cccc2C)CC1` (stereo not drawn), the Potency result was “inactive”.

Consider `C[C@H]1CCC(=O)N([C@H](CSc2ccccc2)Cc2ccccc2)CC1`, for which the Potency entry was “inactive”.

Turning to `COc1cc(C(=O)Nn2c(CC(C)C)nc3ccccc3c2=O)cc(OC)c1OC`, the Potency result was “inactive”.

As for `S=C(NN=Cc1ccccn1)Nc1ccccn1`, the Potency result is “inactive”.

For the compound `CN(C)c1ccc(/C=N\Nc2ccc([N+](=O)[O-])cc2[N+](=O)[O-])cc1Cl`, the Potency result is “inactive”.

As for `O=C(CN1CCN(c2ccccn2)CC1)N1CCc2ccccc21`, the Potency entry was “inactive”.

`CC1(C)CC(=O)C2=C(C1)Nc1cc(C(=O)c3ccccc3)ccc1NC2c1ccccn1` (stereo not drawn): the Potency was 20.6 µM (active).

Take `CN(C(=O)COC(=O)CNC(=O)C12CC3CC(CC(C3)C1)C2)c1ccccc1`: the Potency entry was “inactive”.

Consider `COc1ccc(-c2cc3c(c4c2ccn4C)C2CCC3C2)cn1` (stereo not drawn), for which the Potency entry was “inactive”.

For the compound `Cc1cc(-c2csc(N)n2)c(C)n1Cc1ccccc1`, the Potency result was “inactive”.

`CC1CCCCN1Cc1c(O)ccc2c(=O)c(-c3cccc(Cl)c3)c(C(F)(F)F)oc12` (stereo not drawn): the Potency result is “inactive”.

On to `O=c1cc(CSc2ncn[nH]2)[nH]c2ccc(F)cc12`, for which the Potency entry is “inactive”.

Consider `CCOc1ccccc1N1CCN(C(=O)c2ccc3[nH]c(C)c(C)c3c2)CC1`, for which the Potency was 6.51 µM (active).

In the case of `N#CCCN(C(=S)Nc1ccc(Cl)c(Cl)c1)C1CCCCC1`, the Potency result was “inactive”.

With `CN(C)c1ccc(NC(=O)CSc2nc(-c3ccco3)cc(C(F)(F)F)n2)cc1`, the Potency result was “inactive”.

In the case of `C=CCn1cc(C(=O)NCc2ccc(Cl)cc2)c(=O)c2cc(S(=O)(=O)N(CC)CC)ccc21`, the Potency was 18.4 µM (active).

Turning to `Cn1c(=O)c2c(-c3ccccc3Br)n(Cc3ccccc3)cc2n(C)c1=O`, the Potency result is “inactive”.

As to `COc1ccc(CC(=O)Nc2ccc(-c3nc4ccccc4s3)c(C)c2)cc1`, the Potency result is “inactive”.

On to `CCCCCCCNc1ccc(/C=C/c2ccnc3ccccc23)cc1`, for which the Potency result was “inactive”.

As for `Cc1csc(NCC(=O)c2c[nH]c3ccccc23)n1`, the Potency entry was “inactive”.

`Cc1ccc(OCC(=O)NC(C)c2ccccc2)c([N+](=O)[O-])n1` (stereo not drawn): the Potency entry is “inactive”.

As to `CCc1nc2ccc(C(=O)NC3CCN(Cc4ccccc4)CC3)cn2c1N(C)CCN1CCOCC1`, the Potency entry was “inactive”.

As to `CN(NC(=O)c1ccccc1F)c1nc(C(F)(F)F)nc2ccccc12`, the Potency result is “inactive”.

In the case of `Cc1ccc(C)c2[nH]c(=O)c(CN(Cc3cccnc3)C(=S)NCc3ccco3)cc12`, the Potency entry was “inactive”.

Turning to `COc1ccc(/C=C2\SC(=S)N(CCC(=O)N3CCOCC3)C2=O)cc1OC`, the Potency result is “inactive”.

Turning to `CCc1cc2c(NC3CCCC3)ncnc2s1`, the Potency result is “inactive”.

`O=C(c1cc(-c2ccc(Cl)cc2)on1)N1CCN(c2ccccc2)CC1`: the Potency result is “inactive”.

Turning to `CC1=C(C(=O)N2CCOCC2)CC(CC(=O)NCCN2CCOCC2)C(=O)N1CCC1=CCCCC1` (stereo not drawn), the Potency result was “inactive”.

Turning to `O=C(CSc1ccccc1)Nc1cccc(S(=O)(=O)N2CCCCC2)c1`, the Potency entry is “inactive”.

Regarding `Cc1c(NS(=O)(=O)c2cccc(C(=O)Nc3ccc(SC(F)F)cc3)c2)c(=O)n(-c2ccccc2)n1C`, the Potency was 5.17 µM (active).

With `CCc1nc2c(OCCC3CCCCC3)cccn2c1N(C)C(=O)c1ccco1`, the Potency result is “inactive”.

`CCn1c(SCC(=O)Nc2ccc(C)cc2)nc2nc3c(cc2c1=O)CCCC3`: the Potency is 0.651 µM (active).

For `Cc1cccc(N=C2NC(=O)/C(=C/c3cn(C)c4ccccc34)S2)c1`, the Potency is 14.6 µM (active).

As for `NC(Cc1ccc(F)cc1)c1csc(Nc2nncc3ccccc23)n1` (stereo not drawn), the Potency result is “inactive”.

For the compound `CN(Cc1cncn1C)c1ncnc2ccc(-c3ccc4c(c3)OCO4)cc12`, the Potency result is “inactive”.

Consider `Cc1cc(C(=O)CSc2nc(N)cc(=O)[nH]2)c(C)n1-c1cccc(F)c1`, for which the Potency is 3.66 µM (active).

For `CN(CC(=O)O)S(=O)(=O)c1ccc2oc3ccccc3c2c1`, the Potency result was “inactive”.

As to `Cc1ccc(-c2noc(CSc3nnc(-c4ccncc4)n3-c3ccc(F)cc3)n2)cc1`, the Potency is 8.2 µM (active).

In the case of `COc1cccc(-c2cnc3c(NC(C)=O)cc(-c4cccc(NC(C)=O)c4)cn23)c1`, the Potency entry is “inactive”.

`Cc1cccc(-c2cnc(C(O)c3cc(C)cc(C)c3)[nH]2)c1` (stereo not drawn): the Potency result was “inactive”.

For the compound `COc1ccc(C(=O)NC(=S)NNC(=O)CCc2ccccc2)cc1`, the Potency is 6.51 µM (active).

On to `CCOC(=O)c1csc(NC(=O)c2ccc(S(=O)(=O)N3CCCC3)cc2)n1`, for which the Potency result is “inactive”.

For `CCOc1cc(-c2nnc(SCC(=O)NC3CCCC3)nc2-c2ccc(OC)c(OCC)c2)ccc1OC`, the Potency result is “inactive”.

Take `CC(=O)c1cccc(-c2cnc3c(NC=O)cc(-c4ccc(N(C)C)cc4)cn23)c1`: the Potency is 18.4 µM (active).

As to `C[C@@H]1NC(=O)[C@@]2(C)[C@@H](c3ccccc3)[C@H]3COc4ccccc4[C@@H]3N2C1=O`, the Potency entry is “inactive”.

`Cc1cccc(NC(=O)c2ccc(OCC(=O)NCc3ccccc3)cc2)c1C`: the Potency is 14.6 µM (active).

As for `CC(=O)NC(=S)NNC(=O)c1ccc(Br)cc1`, the Potency result was “inactive”.

For the compound `CC(C)(C)C(=O)Nc1ccc(-c2cn3cccnc3n2)cc1`, the Potency result was “inactive”.

As to `O=[N+]([O-])c1ccc(NCCCN2CCOCC2)c(Cl)c1`, the Potency result was “inactive”.

Take `CC(=O)c1c(C)oc2ccc(NS(=O)(=O)c3ccc(C(=O)O)cc3)cc12`: the Potency entry is “inactive”.

For the compound `Cc1ccccc1CN1CCN(C(=O)c2cccc(F)c2)CC1`, the Potency result was “inactive”.

Take `CC(C)(C)c1ccc(C(=O)NCCC(=O)NCc2ccco2)cc1`: the Potency entry was “inactive”.

`O=C(COc1cccnc1[N+](=O)[O-])Nc1ccc(Cl)cc1F`: the Potency entry was “inactive”.

In the case of `COc1ccc2[nH]c(=S)cc(C)c2c1`, the Potency was 14.6 µM (active).

As for `O=C(CNCCC1=CCCCC1)Nc1ccccc1N1CCCCCC1`, the Potency is 11.6 µM (active).

Take `COc1ccc(S(=O)(=O)Nc2ccc3oc(C)c(C(C)=O)c3c2)cc1`: the Potency was 2.59 µM (active).

For the compound `CC1(C)SC2c3ccccc3C(=O)N2[C@@H]1C(=O)NCc1ccco1` (stereo partly drawn), the Potency result was “inactive”.

Regarding `CCC1(C)Cc2c(sc3nc4n(c(=O)c23)CCCS4)CO1` (stereo not drawn), the Potency result is “inactive”.

Consider `Cc1cc(Br)ccc1NC(=O)CCCOc1cc(=O)n(C)c2ccccc12`, for which the Potency result was “inactive”.

In the case of `COc1ccc(C(=NN)c2ccc(OC)cc2)cc1`, the Potency result was “inactive”.

Regarding `CN(c1ccccc1)S(=O)(=O)c1ccc(C(=O)N2CCN(c3ccccc3Cl)CC2)cc1`, the Potency result was “inactive”.

In the case of `COc1ccccc1N1CCN(Cc2cc(OC)c3c(c2)OCO3)CC1`, the Potency entry is “inactive”.

Regarding `CCC(=O)N(CCc1ccccc1)Cc1cc2cc(C)ccc2[nH]c1=O`, the Potency result is “inactive”.

As for `CCn1cc(C(=O)NCCc2ccccc2)c(=O)c2cc(S(=O)(=O)N3CCCCCC3)ccc21`, the Potency entry was “inactive”.

As for `CC(=O)c1ccccc1NC(=O)COC(=O)C1COc2ccccc2O1` (stereo not drawn), the Potency entry is “inactive”.

Turning to `Cc1nccn1-c1ccc(NC(=O)[C@H]2O[C@@H](n3cnc4c(N)ncnc43)[C@H](O)[C@@H]2O)cc1`, the Potency result is “inactive”.

Take `Cc1ccc(C(=O)N[C@H](C(=O)N2CCN(c3ncccn3)CC2)C(C)C)cc1`: the Potency entry was “inactive”.

As to `NC(=O)c1ccccc1N(Cc1ccccc1)S(=O)(=O)c1ccccc1`, the Potency entry was “inactive”.

Take `CC[C@]1(O)CC2CN(CCc3c([nH]c4ccccc34)[C@@](C(=O)OC)(c3cc4c(cc3OC)N(C=O)[C@H]3[C@@](O)(C(=O)OC)[C@H](OC(C)=O)[C@]5(CC)C=CCN6CC[C@]43[C@@H]65)C2)C1` (stereo partly drawn): the Potency is 20.6 µM (active).

As to `Cc1nc(CNS(=O)(=O)c2cccnc2)cs1`, the Potency entry is “inactive”.

In the case of `COc1ccc(C(=O)NC2CC(C)(C)NC(C)(C)C2)cc1OC`, the Potency result was “inactive”.

Consider `COc1cc(/C=N/NC(=O)c2ccc(N3CCCC3=O)cc2)ccc1O`, for which the Potency entry is “inactive”.

Turning to `CC(=O)Nc1ccc(SC[C@H](Cc2ccccc2)N2CC[C@@H](C)CCC2=O)cc1`, the Potency result was “inactive”.

`CC1(C(=O)NCc2ccc3c(c2)OCO3)CCN1C(=O)Cc1cccc2ccccc12` (stereo not drawn): the Potency entry is “inactive”.

For the compound `COc1ccc(OCCCn2c(C)nc3cc(C)c(C)cc32)cc1`, the Potency result was “inactive”.

As to `Cn1c(Nc2ccc(F)cc2)nc2cc(-c3ccsc3)sc2c1=O`, the Potency entry was “inactive”.

Turning to `Cc1nnc(C)n1-c1ccc(C(=O)Nc2cccc(Br)c2)cc1`, the Potency entry was “inactive”.

Take `Cc1nccn1-c1ccc(NC(=O)[C@H]2O[C@@H](n3ccc(=O)[nH]c3=O)[C@H](O)[C@@H]2O)cc1`: the Potency entry is “inactive”.

Take `CCCCCCOc1ccc(OC(=O)c2cccnc2)cc1`: the Potency entry was “inactive”.

Regarding `COc1ccccc1CC(=O)Nc1ccc([N+](=O)[O-])cc1OC`, the Potency was 16.4 µM (active).

For the compound `O=C(Cn1c(=O)nc(-c2ccccc2)c2cc(Cl)ccc21)NCc1ccc(Cl)cc1`, the Potency result was “inactive”.

Take `CC(C)(C)OC(=O)N1CCC(c2c(C(=O)Nc3ccc4c(c3)OCO4)cnn2-c2ccccc2)CC1`: the Potency result is “inactive”.

As for `CC(OC(=O)c1ccc(NC(=O)CC#N)cc1)C(=O)Nc1ccc(S(=O)(=O)N2CCCC2)cc1` (stereo not drawn), the Potency result is “inactive”.
